ChEMBL document CHEMBL4513216, “Probing the Open Global Health Chemical Diversity Library for Multistage-Active Starting Points for Next-Generation Antimalarials” (ACS Infect Dis, 2020)
Hit rate of the full screen: of about 69,000 compounds, about 8,600 (12%) showed an effect of 50% or more. Only a selection was taken, and strong results are over-represented in it overall.

system: Plasmodium berghei; assay: Screen against P. berghei liver stage (PbLuc), transformed with Luciferase, at 10uM; assay type: functional, HepG2; settings: tested at 10 uM

SMILES | INHIBITION
O=C(NCC(F)(F)F)C1CSCN1S(=O)(=O)c1ccc(F)cc1Cl (stereo not drawn) | -19.6%
COc1ccc(CN2CC[C@@H](O)[C@@H]2Cc2ccccc2)cc1 | -23.7%
Cc1nn(C)c(Cl)c1C1CCCN1C(=O)c1ccnc(N(C)C)c1 (stereo not drawn) | -65.3%
O=C1NCC(C(=O)Nc2ncc(Cc3ccccc3F)s2)N1 (stereo not drawn) | -17.4%
Cn1ccc(CN2CCCC23CCN(Cc2cccc(F)c2)CC3)n1 | 56.6%
CC(NC(=O)NCCCN(C)S(C)(=O)=O)c1ccc(Cl)cc1 (stereo not drawn) | 62.6%
Cc1nc(CN2CCN(C(C)c3nc(C4CC4)no3)CC2)oc1C (stereo not drawn) | 4.75%
CCN(C)S(=O)(=O)NC(C)c1cnc(N(C)C2CCCCC2)nc1C (stereo not drawn) | 63.1%
CCCN1CCN(c2nc(N)nc3c2nc(C)n3C)CC1 | 13.1%
Cc1noc(C[C@@H]2COC[C@H]3CN(S(=O)(=O)C4CC4)C[C@@H]23)n1 | 24.9%
O=C(C1CC1)N1CCC[C@]2(C[C@@H](OCc3ccncc3)CO2)C1 | 10.5%
CCN(CC)C(=O)C1CCC2(CCNCC2)O1 (stereo not drawn) | 57.9%
Cc1ncsc1CN1CC[C@H]2OCC[C@@]2(C(=O)NC(C)C)C1 | 11.1%
CCN(CC)CCNC(=O)c1cc(OC)c2ccoc2c1 | 31.1%
CCc1n[nH]c(C2CN(C(=O)c3ncoc3CC)CCO2)n1 (stereo not drawn) | -19.9%
Cc1cc(C)nc(N2CC=C[C@@H]2C(=O)NCc2ccc3c(c2)OCO3)n1 | 4.41%
CCC1=NC(SCC(=O)c2ccc(Cl)cc2)c2cc(CC)sc2N1 (stereo not drawn) | 30%
Cc1cccnc1NC(=O)C1CCCN1Cc1ccccc1 (stereo not drawn) | -10.4%
CS(=O)(=O)NCc1cc(-c2cc(F)cc(F)c2)nc(N2CCOCC2)n1 | -4.82%
Clc1nc2ccccn2c1CNCC1CN(C2CC2)CCO1 (stereo not drawn) | -34.4%
CCn1nc(C)c(CN(CCCOC)Cc2ccccn2)c1C | 41.5%
CN(C)Cc1ccc(CNC(=O)NCC2(C)CCCS2)cc1 (stereo not drawn) | 49.3%
CS(=O)(=O)N1CCN(C(=O)c2cccc(Cl)c2)CC2(CNC(=O)C2)C1 (stereo not drawn) | 13.7%
c1ccc(COC[C@H]2CC[C@H]3[C@H](CCN3c3ncccn3)O2)nc1 | 26.4%
COc1cccc(C(O)CN2CCN(C(=O)c3ccsc3)CC2)c1 (stereo not drawn) | 53.6%
CC(C)COCc1cncc2c1CCN(C(=O)c1cscn1)C2 | 18.6%
CCOC(=O)Cc1csc(NC(=O)c2cc3n(n2)CCCO3)n1 | -42.6%

SMILES | INHIBITION
Cc1ccc(C2(O)CCN(C(=O)Cn3cc(C)c(=O)[nH]c3=O)CC2)nc1 | 30.9%
Cc1n[nH]c(C)c1-c1cc(-c2cccc(O)c2)nc(N)c1C#N | 57.6%
O=C(Cn1nc(Br)nc1Br)N1CCOCC1 | 15.5%
c1coc(CN2CCc3onc(Cn4cccc4)c3C2)c1 | 20.1%
COc1cc(CN(C)C(=O)Cc2c(C)nn(C)c2C)ccc1OC(F)F | 93.4%
CN(C)CC1CN(Cc2nnc(C(C)(C)C)o2)CCO1 (stereo not drawn) | -104%
CCN1C[C@@H]2C[C@H](C(=O)Nc3ccccc3)[C@H](C1)O2 | 1.94%
c1coc(CN2CCc3nnc(COc4cncnc4)n3CC2)c1 | 10.6%
c1cnc(N2CC[C@@H](OCC3CC3)[C@@H]2Cc2cccnc2)nc1 | 64.3%
CN(Cc1cnc(C(C)(C)C)nc1)Cc1nc2ccc(F)cc2[nH]1 | -0.18%
O=C(c1cc2c(s1)CCC2)N1CCCC(c2cnccn2)C1 (stereo not drawn) | -94%
Cn1ccc(CN2CCCC23CCN(Cc2ccccc2F)CC3)n1 | 53%
Cc1ccc(C(=O)N(C)Cc2cscn2)c(=O)[nH]1 | 15%
c1ccc2oc(CN3CCCC3Cn3cncn3)nc2c1 (stereo not drawn) | -4.94%
CCN(C(=O)c1ccc2nnc(C3CCN(C(C)=O)C3)n2c1)C(C)C (stereo not drawn) | 50.3%
CCc1cnc(C)nc1NC1CC(=O)N(CC)C1 (stereo not drawn) | 14.9%
O=C(N[C@@H]1CCC[C@@H](n2ccnc2)[C@@H]1O)c1ccc2c(c1)CCCC2 | 38.2%
Cc1nc(N)ccc1CC1COc2ccccc2C1 (stereo not drawn) | -27.9%
O=C(c1c[nH]nn1)N1CCCC1C1CCCCC1 (stereo not drawn) | 53.8%
COc1ccc(C(=O)Nc2cccc(C(N)=O)c2)c(OC)n1 | -26.1%
CCOC(=O)c1sc2ccsc2c1CN | 0.938%
Cc1ncsc1CN1CC[C@H]2OCC[C@@]2(C(=O)NCC2CC2)C1 | 53.4%
Cc1cccc(COC2COC3(CCN(Cc4ccoc4)CC3)C2)n1 (stereo not drawn) | 11.4%
COCc1ccccc1CNC(=O)CNc1cccc(Cl)c1OC | -28.2%
CC(=O)N1CCC(c2n[nH]cc2-c2ccnc(N)c2)C1 (stereo not drawn) | 37.5%
Cn1cc(CN2CCC3(CCCN3Cc3cccnc3)CC2)cn1 | 29%
